Test results as given in PubChem BioAssay (NCI).
The panel holds about 83,000 compounds, 20% with a hit somewhere; the sample as a whole holds those more often.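 Results are percent growth after 48 hours of single-concentration exposure. 100 means growth as in untreated cells, lower positive values show inhibition; negative values down to -100 show cell death.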 Values without a mark were called inactive. Calls of active or inactive are those of the source. How the source made its calls: active means growth percent below 10; inactive means the rest.

Assays:
Experiment in all cases: NCI-60 one-dose screen, 48 h (100 = growth as untreated, 0 = no growth, -100 = all killed)
Conditions in all cases: 10 µM unless noted
DU-145 prostate = system: DU-145 prostate
MALME-3M melanoma = system: MALME-3M melanoma
MDA-MB-231 breast = system: MDA-MB-231 breast
RXF 393 renal = system: RXF 393 renal
SF-268 CNS = system: SF-268 CNS
SF-295 CNS = system: SF-295 CNS
SF-539 CNS = system: SF-539 CNS
UACC-257 melanoma = system: UACC-257 melanoma
M14 melanoma = system: M14 melanoma

SMILES	growth (DU-145 prostate)	growth (MALME-3M melanoma)	growth (MDA-MB-231 breast)	growth (RXF 393 renal)	growth (SF-268 CNS)	growth (SF-295 CNS)	growth (SF-539 CNS)	growth (UACC-257 melanoma)	growth (M14 melanoma)
O=C1c2ccccc2C(=O)c2c([N+](=O)[O-])ccc(Cl)c21	101%	116%	103%	94.3%	87.4%	116%	99.1%	96.2%	108%
COc1ccc(-c2nc([C@@H](C)Sc3nc(N)cc(N)n3)c(C)s2)cc1OCCN1CCOCC1	111%	102%	66.6%	96%	102%	97.6%	111%	100%	114%
O=C1c2ccccc2CCC12OC2c1cn(-c2ccccc2)nc1-c1ccc(Cl)cc1 (stereo unspecified)	111%	105%	91.9%	93.1%	93.1%	71.9%	93.4%	96.1%	97.7%
COc1ccc(-c2cnc3c(-c4cccc5cnccc45)cnn3c2)cc1	69.9%	45%	37.8%	48.7%	92.7%	62.5%	2.09% (active)	88.7%	74.5%
Cc1nc2sccn2c1-c1nc2sccn2c1/C=C1/C(=O)Nc2ccccc21	48%	50%	44.6%	32.7%	60.9%	-8.95% (active)	16.4%	51.8%	34.2%
CNCCOc1nc2c3cnccc3cc(-c3cc(OC)c(OC)c(OC)c3)c2c2ccncc12	-13.7% (active)	-80.2% (active)	-9.1% (active)	-85.7% (active)	-9.41% (active)	-20.7% (active)	-59.5% (active)	-43.1% (active)	-67.8% (active)
C[C@@H](Nc1ncnc2ccc(-c3cnc(N)nc3)cc12)c1ccc(F)cc1	47.9%	85.2%	59.6%	34.7%	64.1%	81.7%	95.3%	94.8%	82.7%
COc1ccc(-c2nc(S(=O)(=O)c3ccccc3)c(S(=O)CC(=O)N3CCC(C)CC3)o2)cc1 (stereo unspecified)	42.5%	-16.6% (active)	24.7%	17.2%	62.5%	92.9%	40.4%	65.9%	35.1%
NS(=O)(=O)c1ccc(CCn2c(SCC(=O)c3ccc(Cl)cc3)nc3ccccc3c2=O)cc1	102%	96.4%	95.5%	111%	100%	103%	94.2%	111%	104%
CCOC(=O)C1=C(CCl)NC(=O)NC1c1ccc2c(c1)OCO2 (stereo unspecified)	36.6%	18.5%	39.4%	39.1%	66.9%	71.1%	16.5%	67.2%	32.3%
COc1ccc2c(c1)oc1c(C)c3c(c(C)c12)C(=O)N(CCN1CCOCC1)C3=O	107%	100%	86.2%	93.9%	99.5%	110%	100%	93.8%	104%
O=C1/C=C/[C@@H](O)[C@@H]2C[C@@H](O)C[C@H]2/C=C/CCC[C@H](CCc2ccc3ncccc3c2)O1	13.5%	-17.8% (active)	-43% (active)	-32.6% (active)	15.2%	1.79% (active)	19.2%	19.3%	6.52% (active)
N#CC1=C(N)Oc2c(ccc3ccccc23)C1c1ccccc1Cl (stereo unspecified)	17.1%	52%	9.2% (active)	17.9%	51%	8.26% (active)	-13.5% (active)	60.1%	12.5%
OCc1cnc2ccccc2c1NC1CCCCCC1	97.7%	102%	81.3%	103%	101%	86.4%	102%	94.5%	91.4%
COc1ccc(/C=C/c2nc(Nc3ccc(Cl)cc3)c3ccccc3n2)cc1	50.2%	94.6%	38.2%	56.6%	54.3%	72.6%	90.9%	92.2%	34.3%
N#Cc1c(-c2ccccc2)nc2c(c(-c3ccccc3)nn2-c2ccccc2)c1-c1ccc(O)cc1	49.4%	43.8%	23.8%	-17.6% (active)	55.5%	-43.1% (active)	23.3%	71.3%	56.4%
O=C(Nc1ncc(Cc2cc(Cl)ccc2Cl)s1)c1cccs1	81.1%	50%	79.8%	56%	74.9%	50.4%	73.9%	78.6%	42.9%
COCCCN1CC(O)=C(c2nc(-c3ccc(C)cc3)cs2)C1=N	102%	101%	96.1%	94.3%	223%	123%	96.9%	83.7%	100%
CCOC(=O)CC1CSC(N/N=C/c2ccc(-n3cccn3)cc2)=N1 (stereo unspecified)	108%	113%	101%	105%	103%	107%	107%	96.2%	107%
COc1ccc(C(=O)Cn2c(C(=O)c3ccccc3)nc3ccccc32)cc1	36.7%	46.6%	37.6%	13.1%	52.9%	12.2%	15.1%	54.3%	6.97% (active)
N#CC(C(=O)/C(=N/NC(=O)c1ccccc1O)C(C#N)c1ccccc1)c1ccccc1 (stereo unspecified)	39.4%	87.8%	63.7%	55.9%	44.1%	101%	33.3%	46.2%	46.4%
O=C1Nc2ccccc2/C1=C\c1c(-c2ccc(F)cc2)nc2ccccn12	94.5%	73.7%	60.2%	67%	77.7%	59.9%	78%	102%	53.2%
Cc1ccc(-c2csc(NC(=O)CSc3nc(-c4ccccc4)cc(=O)[nH]3)n2)cc1	103%	94.4%	93.2%	110%	90.2%	87.5%	97.7%	99.9%	105%
Nc1c(S(=O)(=O)O)cc2c3c(cccc13)C(=O)OC2=O	140%	112%	103%	131%	109%	117%	100%	78.8%	102%
CCNc1nc2cc(Nc3ccnc4cc(Cl)ccc34)ccc2o1	86.2%	91.7%	64.3%	66.5%	81.1%	55.2%	65.9%	83.5%	61%
O=C1C=CC(=O)N1c1cccc(Cl)c1	123%	120%	132%	116%	108%	107%	113%	97.1%	114%
N#Cc1c(-c2cccc([N+](=O)[O-])c2)nc(SCC(=O)c2ccc(Cl)cc2)[nH]c1=O	105%	99.9%	99.3%	102%	97.7%	104%	100%	105%	100%
COC1=CC(=O)c2ccccc2C1=O	88.8%	72.4%	99.1%	118%	102%	104%	124%	59.9%	87.2%
CCCCCCCC(=O)OCC/C=C/C1OC1C1OC(=O)/C=C\C=C\C(=O)N(C(C)=O)C(=O)/C=C(/C)CCC2OC2C1OC(=O)NC(C)=O (stereo unspecified)	84.3%	123%	73.9%	78.7%	93.4%	90.9%	25.9%	84.2%	81.7%
